# According to PubChem BioAssay (NCI):
# This is part of a sample that, as a whole, favours compounds with a hit. Of some 83,000 tested, about 20% had one in any assay.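 Note: values are percent growth. 100 is the growth of untreated cells, values between 100 and 0 indicate rising inhibition; between -100 and 0 indicates cell death.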 A number with no mark means an inactive call. Calls of active or inactive are those of the source. The calls were made as follows: active = growth percent below 10; inactive = the rest.
# Tests used:
# Assay in all cases: NCI-60 one-dose screen, 48 h (100 = growth as untreated, 0 = no growth, -100 = all killed)
# Settings in all cases: 10 µM
# NCI-H23 lung = tested on: NCI-H23 lung
# NCI-H226 lung = tested on: NCI-H226 lung
# NCI-H322M lung = tested on: NCI-H322M lung
# HOP-62 NSCLC = tested on: HOP-62 NSCLC
# NCI-H460 lung = tested on: NCI-H460 lung
# HOP-92 NSCLC = tested on: HOP-92 NSCLC
# NCI-H522 lung = tested on: NCI-H522 lung
# A549/ATCC NSCLC = tested on: A549/ATCC NSCLC
# 786-0 renal = tested on: 786-0 renal
# COLO 205 colon = tested on: COLO 205 colon
Compound,growth (NCI-H23 lung),growth (NCI-H226 lung),growth (NCI-H322M lung),growth (HOP-62 NSCLC),growth (NCI-H460 lung),growth (HOP-92 NSCLC),growth (NCI-H522 lung),growth (A549/ATCC NSCLC),growth (786-0 renal),growth (COLO 205 colon)
COC[C@@H](CC(C)C)N=C1NC(=O)/C(=C/c2ccc3ncsc3c2)N1,-10.5% (active),-1.9% (active),15.8%,3.81% (active),7.24% (active),3.44% (active),-3.68% (active),13.5%,23.5%,-11.8% (active)
COc1ccc(-c2cc(-c3cc(C(=O)c4ccc(Br)cc4)n4ccc(C)cc34)nc(N)c2C#N)cc1,63.1%,60.4%,93.6%,95.1%,84.7%,87.5%,89.9%,93.2%,56.9%,67.2%
O=S(=O)(Nc1ncccn1)c1ccc(-n2c(-c3ccc(Br)cc3)nc(-c3ccccc3)c2-c2ccccc2)cc1,22.5%,26%,64.1%,56.8%,31.7%,11.4%,74.5%,34.9%,34.5%,124%
CCCn1c(=O)c2[nH]c(-c3ccc(OCc4nc5ccc(F)cc5[nH]4)cc3)nc2n(CCC)c1=O,26.3%,-36.1% (active),23.8%,-19.4% (active),-50.8% (active),-27.5% (active),24.3%,36%,-87.2% (active),25.5%
O=C(CNc1nc(-c2ccccc2)cs1)Nc1ccc(Br)cc1,-90.8% (active),-58.6% (active),-99.5% (active),-78.8% (active),-61.5% (active),-71.5% (active),-77.8% (active),-82.3% (active),-73.2% (active),-77.4% (active)
CC(C)CCSc1nc(NC2CC2)c(C#N)c(-c2ccc(C(C)C)cc2)n1,101%,106%,113%,94.9%,120%,114%,90.7%,106%,93.6%,126%
CN(C)c1nc(NCCNS(=O)(=O)c2ccc(C(=O)/C=C/c3ccccc3)cc2)nc(Nc2ccc(F)cc2)n1,28.8%,27.8%,44.1%,61.1%,14.9%,-12.1% (active),61.6%,45.4%,-20.6% (active),54%
CCCCCCCCCCCCCCCCCCCC(=O)NCCc1c[nH]c2ccc(OC(=O)CCCC(=O)OCCOOCCOOCCOOCCOOCCOOCCOOCCOOCCOOCCOOCCOOCCOOCCOC)cc12,59.7%,52.9%,109%,120%,50.4%,74.7%,-82.9% (active),42.3%,83.9%,117%
CCCCCc1ccc(S(=O)(=O)N(C(C)=O)c2cc(-c3csc(N(C)C(C)=O)n3)ccc2N2CCN(C)CC2)cc1,43.6%,72.2%,55.8%,51.6%,-41.6% (active),-2.86% (active),55.5%,40.1%,-16.2% (active),-71.6% (active)
O=C(CNc1nc(-c2ccccc2)cs1)Nc1cccc(Cl)c1,28.4%,44.8%,62.3%,46.6%,44.8%,-5.42% (active),4.23% (active),38.7%,54.6%,40.3%
CC(=C(c1ccc(OCCN2CCCCCC2)cc1)c1ccc(OCCN2CCCCCC2)cc1)c1ccc(Cl)cc1,-96% (active),-89.8% (active),-100% (active),-96.8% (active),-54.1% (active),-74.3% (active),-92.7% (active),-98.4% (active),-75.7% (active),-93% (active)
Cc1ccc(CNC(=O)Cc2ccc3c(c2)CN(C2CCC(=O)NC2=O)C3=O)cc1 (stereo not given),66.5%,3.79% (active),16.1%,-10.2% (active),95%,-22.5% (active),9.7% (active),10.6%,0.61% (active),-12.5% (active)
N#Cc1c(Cl)nc(SCc2ccc(F)cc2)nc1-c1ccc(F)cc1,95.7%,71.3%,92.2%,101%,103%,74.8%,74.6%,91.6%,95.4%,120%
CC(C)(C)c1ccc(NCc2cn(-c3ccc(C(=O)O)cc3)nc2-c2ccc(C#N)cc2)cc1,8.82% (active),31.6%,41%,36.2%,11.6%,-3.79% (active),57.1%,24.3%,22.8%,34.8%
NS(=O)(=O)c1ccc(NC(=O)CSc2ccc(-c3ccccc3)nn2)c(Br)c1,59.1%,20.5%,64.3%,17.4%,82.4%,-20.3% (active),42.4%,70.4%,19.5%,137%
O=C(CN1CCN(c2ncnc3c2cnn3-c2ccccc2)CC1)Nc1nncs1,-55.1% (active),43.9%,84.8%,-52.7% (active),-22.1% (active),-70.9% (active),-79.3% (active),-32.5% (active),-80.9% (active),-50.2% (active)
O=C(Cc1ccc2c(c1)CN(C1CCC(=O)NC1=O)C2=O)NCCc1ccccc1 (stereo not given),72.8%,11.4%,22.5%,0.419% (active),110%,-14.1% (active),35.4%,20.3%,6.47% (active),0.214% (active)
O=C(c1ccc(-n2c(=O)[nH]c3ccccc3c2=O)cc1)N1CCOCC1,116%,99.6%,98.7%,134%,109%,99.8%,101%,119%,99.5%,110%
O=C(CNc1nc(-c2ccccc2)cs1)Nc1ccccc1,-86.4% (active),-2.46% (active),-96.2% (active),-62.9% (active),-11.4% (active),-8.88% (active),-81.6% (active),7.05% (active),-25.5% (active),-83.8% (active)
O=c1[nH]c2ccccc2cc1CSc1ccc(Nc2nccc(-c3ccc(Cl)cc3)n2)cc1,-26.6% (active),-70.5% (active),0.401% (active),-68% (active),-59.6% (active),-68.1% (active),2.64% (active),-39.7% (active),-80.1% (active),-16% (active)
COc1ccc(Nc2nc(N)n(Cc3cccc(Br)c3)n2)cc1,0.552% (active),10%,27.7%,35.1%,-17.6% (active),-36.9% (active),-20.9% (active),19.6%,-9.25% (active),-46.6% (active)
O=C(Nc1ccc(Cl)c(C(F)(F)F)c1)c1cncc(C#Cc2cnc3ccc(N4CCOCC4)nn23)c1,-18.7% (active),-32.8% (active),6.5% (active),11.1%,29.3%,-48.6% (active),-11.3% (active),16.1%,-28.5% (active),11.9%
N#Cc1ccc(-c2nn(-c3ccc(C(=O)O)cc3)cc2CNc2ccc(Oc3ccccc3)cc2)cc1,12%,85.1%,88.2%,37.4%,40.2%,38.8%,66.8%,46.5%,30.5%,118%
CC(=O)Nc1ccc(-c2cn(-c3cccc(C(=O)Nc4cc(C(F)(F)F)cc(C(F)(F)F)c4)c3)nn2)cn1,-68.6% (active),-68% (active),-15.6% (active),-61.1% (active),-71.6% (active),-52% (active),-11.2% (active),-26.1% (active),-42.8% (active),-62.2% (active)
O=C(Nc1ccc(I)cc1)Nc1nc2ccc([N+](=O)[O-])cc2s1,-95.9% (active),-74.2% (active),-86.6% (active),-90.4% (active),-72.1% (active),-87.9% (active),-89.4% (active),-91.6% (active),-100% (active),-92.2% (active)
C=CC(=O)Nc1nc(-c2cccc(NS(=O)(=O)c3cccc4c(N(C)C)cccc34)c2)cs1,-3.14% (active),6.89% (active),56.2%,31.2%,-32.8% (active),-49.2% (active),-76.9% (active),19.3%,-82.5% (active),-56.3% (active)
